The record followed here is PubChem BioAssay (EPA / NIEHS).

Experiment [1] can be described thus: CCTE_Shafer_MEA_acute_AB: CCTE's Alamar Blue Assay for Cytotoxicity in the Neural Acute Assay, Shafer Lab (AID 2284069).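 Note: active compounds lower the viability signal compared with DMSO wells.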 The method in brief:
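Resazurin reduction (CellTiter Blue, 1:6 in fresh medium) read at ex 544/em 590 nm marks viability loss relative to DMSO. Cells: primary rat cortical neuron networks on microelectrode arrays, treated after baseline recording at 13 or 15 days in vitro.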
On the technique in general: Resazurin is reduced to fluorescent resorufin, in cell work by metabolically active cells.

A short description of experiment [2]: CCTE_Shafer_MEA_acute_LDH: CCTE's Lactate Dehydrogenase Assay for Cytotoxicity in the Neural Acute Assay, Shafer Lab (AID 2284086).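 Note: active means LDH release rises above DMSO vehicle level.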 A digest of the protocol: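 Medium from rat cortical neuron MEA cultures sampled right after the 40 min compound-exposure recording; released LDH measured by absorbance at 490 nm. Analyzed as signal gain relative to DMSO.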
Experiment [3] in a line: CCTE_Shafer_MEA_dev_per_network_spike_spike_number_mean: CCTE's Neural Network Formation Assay for Mean Number of Spikes in a Network Spike, Shafer Lab (AID 2284053; active = hit-call score of the fitted dose curve at least 0.9, where 1 is the maximum; inactive = score below 0.9). The method in brief: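 Mean spike count within each network spike, taken in a 0.05 s window at its peak, was recorded on days 5, 7, 9 and 12 and integrated as trapezoidal area under the curve. Rat cortical cultures on MEA plates received continuous compound from day 0, refreshed at medium changes on DIV 5 and 9.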

Experiment [4] is described as follows: CCTE_Shafer_MEA_dev_per_network_spike_spike_percent: CCTE's Neural Network Formation Assay for Percent of Spikes in a Network Spike, Shafer Lab (AID 2284054; active = hit-call score of the fitted dose curve at least 0.9, where 1 is the maximum; inactive = score below 0.9). The method in brief: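 Rat primary cortical neurons were grown on 48-well MEA plates (16 electrodes/well), exposed from plating day 0 through day 12, with treatment renewed on DIV 5 and 9. Percent of spikes within 0.05 s network-spike peaks was measured, summarised as AUC across days 5, 7, 9, 12.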

Experiment [5] can be described thus: CCTE_Shafer_MEA_dev_AB: CCTE's Alamar Blue Assay for Cytotoxicity in the Neural Network Formation Assay, Shafer Lab (AID 2284083).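 Note: resazurin reduction fluorescence as viability of cultured neurons; twelve days of exposure from plating with re-dosing on DIV 5 and 9.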 The method in brief: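 Resazurin fluorescence, relative to DMSO, gauges viability after twelve days of exposure that began at plating of rat cortical neurons (1.5 x 10^5 cells/well, 48-well MEA); treatment renewed with full medium exchange on DIV 5 and 9.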

Experiment [6] is described as follows: CCTE_Shafer_MEA_dev_mutual_information_norm: CCTE's Neural Network Formation Assay for Mutual Information Normalization, Shafer Lab (AID 2284091; active = hit-call score of the fitted dose curve at least 0.9, where 1 is the maximum; inactive = score below 0.9;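 for AC50: mutual information between electrodes summarised as area under curve across four recording days; potency is for a decrease in mutual information relative to DMSO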). The method in brief:
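Primary rat cortical neurons on PEI-coated 48-well MEA plates, 1.5 x 10^5 cells/well, exposed from day 0 through day 12 with re-dosing at DIV 5 and 9. Mutual information between electrodes recorded days 5, 7, 9, 12; trapezoidal AUC, loss-of-signal fit versus DMSO.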

Experiment [7] can be described thus: UKN5_HCS_SBAD2_cell_viability: Viability Assessment in the University of Konstanz (UKN) Leist Lab Neurite Outgrowth Assay in human iPSC-derived immature Dorsal Root Ganglia Neurons (UKN5) (AID 2284056; active = hit-call score of the fitted dose curve at least 0.9, where 1 is the maximum; inactive = score below 0.9). The method in brief: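 iPSC-derived immature peripheral neurons (SBAD2) seeded on Matrigel with CHIR99021, SU5402 and DAPT, dosed 1 h later for 24 h. Viability from Hoechst H-33342 and calcein-AM live staining, high-content imaging; bidirectional fit versus DMSO.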

A short description of experiment [8]: CCTE_Shafer_MEA_dev_LDH: CCTE's Lactate Dehydrogenase Assay for Cytotoxicity in the Neural Network Formation Assay, Shafer Lab (AID 2284068).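 Note: exposure for twelve days from plating with re-dosing on DIV 5 and 9.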 The method in brief: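 Primary rat cortical neurons were cultured on PEI-coated MEA plates and exposed from plating through day 12, with compound renewed at medium changes on DIV 5 and 9. LDH activity was read spectrophotometrically; loss of signal versus DMSO indicates reduced viability.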

Experiment [9] in a line: UKN5_HCS_SBAD2_neurite_outgrowth: University of Konstanz (UKN) Leist Lab Neurite Outgrowth Assay in human iPSC-derived immature Dorsal Root Ganglia Neurons (UKN5) (AID 2284070; active = hit-call score of the fitted dose curve at least 0.9, where 1 is the maximum; inactive = score below 0.9). The note with it: actives raise or lower the signal. A digest of the protocol:
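SBAD2 iPSC-derived immature peripheral neurons on Matrigel, 100.000 cells/cm2, medium with CHIR99021 (1.5 uM), SU5402 (5 uM), DAPT (5 uM); compound added 1 h post-seeding for 24 h. Calcein-AM neurite area by high-content imaging; Hoechst H-33342 viability; bidirectional fit vs DMSO.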

Another experiment relates to DIO3 (gene 1735). Nature of the experiment: CCTE_GLTED_hDIO3: CCTE's human Deiodinase 3 (DIO3) Inhibition Assay, Great Lakes Toxicology and Ecology Division (GLTED) Lab (AID 2284055).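 Note: potency is for inhibition seen as loss of released iodide signal.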 A digest of the protocol:
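Human DIO3 from an adenovirus expression system is incubated 3 h with test chemical. Released iodide is quantified by Sandell-Kolthoff absorbance, in triplicate plates. Loss of signal is fitted relative to DMSO.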

Records with an inconclusive call do not appear. A structure can be active in one record and inactive in another. Activity calls are given as the source filed them. Rule for the calls, unless noted: active = hit-call score of the fitted dose curve at least 0.9, where 1 is the maximum; inconclusive = response in the unintended direction; inactive = score below 0.9.

As to `COc1ccc(S(=O)(=O)N2C(=O)[C@@](c3ccccc3OC)(N3C[C@H](O)C[C@H]3C(=O)N(C)C)c3cc(Cl)ccc32)c(OC)c1`, the molecule was classed as inactive in [1] and in [2].

With `Cc1ccc2ncccc2c1`, in experiment [1], the result was inactive.

Turning to `Nc1ccccc1N`, the call in [1] and in experiment [2] was inactive.

Turning to `NCC1(Cc2noc(=O)[nH]2)CCCCC1`, the result in experiment [2] was inactive.

Take `OC[C@@H](O)[C@@H](O)[C@H](O)[C@H](O)CO`: the molecule was classed as inactive in experiment [3], in experiment [4] and in [6]. Besides, in experiment [5], the AC50 – broadly, the concentration at which the activity in the assay is half-maximal – is 0.437 µM (active).

Take `CC(=O)Oc1ccccc1C(=O)O`: the call in [3], in experiment [4], in [7], in [8], in [9] and in experiment [5] was inactive. Also, the call in [6] was inactive. Also, the AC50 in experiment [6] is 15 µM (active).

With `CCCCCCCCCCO`, the outcome in experiment [2] was inactive.

Take `O=C(O)CCCCC(=O)O`: in experiment [2], the molecule was called inactive.

Turning to `Nc1nc(N)c2nc(CNc3ccc(C(=O)N[C@@H](CCC(=O)O)C(=O)O)cc3)cnc2n1`, the outcome in experiment [1] was inactive.

As to `CC(C)(C)c1cc(O)c(C(C)(C)C)cc1O`, the molecule was called inactive in experiment [1] and in experiment [2].

Turning to `NS(=O)(=O)c1cc2c(cc1Cl)NCNS2(=O)=O`, the result in [1] and in [2] was inactive.

With `Clc1cc(Cl)c(Cl)cc1Cl`, the result in experiment [1] was inactive.

Take `CCCCCCCCCCCCCCCCCC(=O)O`: the outcome in experiment [1] was inactive.

Turning to `CCCCC(CC)COC(=O)CC(C(=O)OCC(CC)CCCC)S(=O)(=O)O` (stereo unspecified), in the experiment on DIO3 (gene 1735), the AC50 is 92.2 µM (active).

Consider `CN1CCCC1=O`, for which, in [2], the molecule was classed as inactive.

Take `Nc1ccc2c(c1)C(=O)c1ccccc1C2=O`: in experiment [2], the molecule was classed as inactive.

In the case of `Cc1ccc(C)c(O)c1C`, the molecule was called inactive in experiment [1].

As to `CC(C)c1ccc(C(=O)N=C(N)N)cc1S(C)(=O)=O`, the molecule was classed as inactive in experiment [3], in [4], in experiment [8], in experiment [5] and in [6].

On to `Cc1cc(=O)[nH]c(=S)[nH]1`, for which the result in [3], in experiment [4], in experiment [5] and in [6] was inactive.

For the molecule `C=CCOC(=O)c1ccccc1C(=O)OCC=C`, in [1], the call was inactive.
